Measurements from ChEMBL document CHEMBL4513216, “Probing the Open Global Health Chemical Diversity Library for Multistage-Active Starting Points for Next-Generation Antimalarials” (ACS Infect Dis, 2020).
Hit rate of the full screen: of about 69,000 compounds, about 8,600 (12%) showed an effect of 50% or more. This excerpt belongs to a sample that is enriched for strong results.

system: Plasmodium berghei; assay: Screen against P. berghei liver stage (PbLuc), transformed with Luciferase, at 10uM; format: functional, HepG2; conditions: tested at 10 uM

In order of falling INHIBITION:
1. Cc1nc(C2CCCN(C(=O)c3cc(C)sc3C)C2)no1 (centres undefined)  81.2%
2. c1cnc(N2CCCC(c3cc4cccnc4[nH]3)C2)nc1 (centres undefined)  72.5%
3. c1cnc(N2CCC3(COCc4cnc(N5CCOCC5)nc43)C2)nc1 (centres undefined)  68.3%
4. Cn1c2ccccc2c2ncn(CCN3CCOCC3)c(=O)c21  63.6%
5. Cn1nc(COc2cncnc2)c2c1CCN(Cc1ccco1)C2  63.5%
6. Cn1nc(COc2cccnc2)c2c1CCN(CC1CC1)C2  61.1%
7. COCCCNC(=O)NCc1cccn1Cc1ccccc1C  60.7%
8. Cc1cccc2c(=O)c(C(=O)N3CCCC4(CN(C)C(=O)O4)C3)c[nH]c12 (centres undefined)  60.1%
9. O=C1CNc2ncnc(N3CCN(c4ccccc4F)CC3)c2N1  59%
10. Cc1ocnc1C(=O)N1CC[C@@H](O)[C@@H](O)[C@H](N2CCC(F)(F)CC2)C1  59%
11. Cc1nc(C2CCCN(C(=O)C3=NN(C(C)C)C(=O)CC3)C2)no1 (centres undefined)  58.3%
12. CCOC(=O)CNC(=O)NCc1cccn1Cc1ccccc1F  56.5%
13. O=C1CNc2ncnc(N3CCN(Cc4cccc(F)c4)CC3)c2N1  55.7%
14. COc1cc(C)ccc1S(=O)(=O)N[C@H]1CN(C(C)=O)C[C@@H]1C1CC1  55.2%
15. COCCn1c(=O)n(Cc2cccc(F)c2F)c2cc(C(=O)O)ccc21  55%
16. Cn1nc(CN2CCCC2)c2c1CN(c1cnccn1)CC2  54.8%
17. Cc1cnc(N2CCc3c(c(COc4cncnc4)nn3C)C2)nc1  53.9%
18. Cn1nc(COc2cccnc2)c2c1CCN(c1cnccn1)C2  53.5%
19. Cn1nc(COc2cccnc2)c2c1CCN(c1ncccn1)C2  53%
20. COCCN1CCC2(COCc3cnc(N4CCOCC4)nc32)C1 (centres undefined)  52.3%
21. Cc1nc(C2CCCN(C(=O)c3cccc(S(C)(=O)=O)c3)C2)no1 (centres undefined)  51.3%
22. CN1CCC2(COCc3cnc(N4CCOCC4)nc32)C1 (centres undefined)  51.3%
23. c1cncc(CCc2nc(C3CC3)nn2-c2ccc3c(c2)OCCO3)c1  50.1%
24. CCc1nc(N)nc(N2CCCC3(CCOCC3)C2)c1C  50%
25. COCCCNC(=O)NCc1ccc(C)cc1  48.8%
26. Cc1cc(CNC(=O)NCCCC(=O)N2CCc3ccccc32)no1  45.4%
27. Cn1c2ccc(F)cc2c2ncn(CCN3CCOCC3)c(=O)c21  45%
28. CC(C)=CCN1C(=O)[C@@H]2CC[C@H]1CN(C(=O)CCc1n[nH]c(C)c1C)C2  43.8%
29. Cc1nc(C2CCCN(C(=O)c3sc(C)nc3C)C2)no1 (centres undefined)  43.4%
30. Cn1nc(CN2CCCC2)c2c1CN(C(=O)c1cnccn1)CC2  43.4%
31. CN(C)C(=O)c1cccc(CN2CCOC(Cn3cncn3)C2)c1 (centres undefined)  41.5%
32. CCOC(=O)CNC(=O)NCc1cccn1Cc1ccccc1  40.8%
33. O=C1CNc2ncnc(N3CCN(Cc4ccccc4F)CC3)c2N1  39.1%
34. Cc1nc(NCCc2ccccc2)cc(C(=O)N2CCOCC2)n1  38.5%
35. c1ccc(N2CCC3(COCCN(c4ncccn4)C3)C2)nc1 (centres undefined)  38.5%
36. Cc1cnccc1CN(C)C(=O)C(C)(C)NC(=O)c1cccs1  37.9%
37. Cc1cc(C(=O)N2CCCC3(CN(C)C(=O)O3)C2)c2ccc(F)cc2n1 (centres undefined)  37.7%
38. c1cnc(N2CCc3onc(CN4CCCC4)c3C2)cn1  37.5%
39. Cc1nc(CN2CCO[C@@H]3CN(Cc4cccs4)C[C@@H]3C2)cs1  37.3%
40. COc1ccc(C)cc1S(=O)(=O)N[C@H]1CN(C(C)=O)C[C@@H]1C1CC1  35.4%
41. CCN1N=C(C(=O)N2CCCC(c3noc(C)n3)C2)CCC1=O (centres undefined)  34.1%
42. O=C1CNc2ncnc(Nc3cnn(Cc4ccccc4F)c3)c2N1  33.5%
43. Cc1ccc2c(n1)N(Cc1cccnc1)CCN(C(=O)C1CCC1)C2  32.4%
44. COCCn1c(=O)n(Cc2ccc(Cl)s2)c2cc(C(=O)O)ccc21  32.3%
45. Cn1nc(CNc2ncccn2)c2c1CN(c1cnccn1)CC2  32.1%
46. Cn1nc(COc2cccnc2)c2c1CCN(Cc1ccco1)C2  31.4%
47. CCNC(=O)CN1CCN(Cc2nc3c(F)cccc3n2CC)CC1  30.85%
48. O=C1CNc2ncnc(N3CCN(Cc4ccccc4)CC3)c2N1  30%
49. CCCNC(=O)C1(CC2CC(c3ccccc3OC)=NO2)CCOCC1 (centres undefined)  29.2%
50. Cn1c2ccccc2c2ncn(CCCN3CCOCC3)c(=O)c21  29.1%
51. COCCn1c(=O)n(Cc2ccccc2C)c2cc(C(=O)O)ccc21  29%
52. CCc1nc(C2CCCN(C(=O)C3=NN(C(C)C)C(=O)CC3)C2)no1 (centres undefined)  28.7%
53. Cn1ccc(C(=O)N2CCCC2c2cc(CCO)[nH]n2)n1 (centres undefined)  28.69%
54. O=C(c1ccncc1)N1CC[C@@H](O)[C@@H](O)[C@H](N2CCC(F)(F)CC2)C1  27.8%
55. Cc1ccc(N2CCCC(NCc3cc(C)on3)C2)nn1 (centres undefined)  27.4%
56. c1cncc(OCc2nc(C3CC3)nn2-c2ccc3c(c2)OCCO3)c1  25.4%
57. Cn1nc(COc2cncnc2)c2c1CCN(Cc1ccccn1)C2  24.9%
58. CN1CCc2c(c(COc3cncnc3)nn2CC2CC2)C1  24.6%
59. CCS(=O)(=O)N1Cc2cncn2CC(C(=O)NCC2CC2)C1 (centres undefined)  24%
60. c1cnc(N2CCC(c3cc4cccnc4[nH]3)CC2)nc1  23.2%
61. CCN1CCN(C(=O)C2CC(=O)N(c3cnn(C(C)C)c3)C2)CC1 (centres undefined)  23.1%
62. Cc1ncoc1C(=O)N1CC[C@@H](O)[C@@H](O)[C@H](N2CCC(F)(F)CC2)C1  20.4%
63. CC(Cn1ccnc1)NC(=O)C1(c2cccc(Cl)c2)CC1 (centres undefined)  19.4%
64. NCC1CCCCN1C(=O)Cc1cccc(Cl)c1 (centres undefined)  19%
65. CS(=O)(=O)N1CCCC(n2nnn(-c3ccccc3)c2=O)C1 (centres undefined)  17.55%
66. Cc1ccc(C(=O)N2CCn3cc(CN4CCCCC4)nc3C2)o1  17.4%
67. COc1ccc(OC)c(C(O)CNC(=O)Nc2cccnc2OC)c1 (centres undefined)  17.4%
68. CCOC(=O)CNC(=O)NCc1cccn1Cc1ccc(F)cc1  16.8%
69. NC(=O)c1ccc(OCC(=O)NS(=O)(=O)c2ccc3c(c2)CCC3)cc1  15.533%
70. CCS(=O)(=O)N1CCCn2cnc(COc3cccnc3)c2C1  14.6%
71. Cc1ccc(C(=O)N2CCCC2c2nnc3n2CCCCC3)s1 (centres undefined)  13%
72. NC(=O)C1(Cc2ccccc2-c2cncnc2)CCCNC1 (centres undefined)  12.915%
73. CC(C)N1CCc2c(c(COc3cccnc3)nn2CC2CC2)C1  12.7%
74. Cc1nc(C2CCCN(C(=O)c3ccoc3)C2)no1 (centres undefined)  11.6%
75. CC(NC(=O)NCC(F)(F)F)c1nncn1C (centres undefined)  11.5%
76. COc1ccc(S(=O)(=O)N[C@H]2CN(C(C)=O)C[C@@H]2C2CC2)cc1C  9.63%
77. CC(C)c1nncn1CCNC(=O)c1c(O)cc(F)cc1F  8.86%
78. COC1(CNC(=O)c2cccc(C#N)c2)CCSC1 (centres undefined)  8.7%
79. CC(C)n1cc(-n2cc3nc(N4CCOCC4)[nH]cc-3c2=O)cn1  5.18%
80. Fc1cnc(N2CCCn3cnc(COc4cccnc4)c3C2)nc1  4.68%
81. Cn1nc(Cn2ccnc2)c2c1CN(c1ncccn1)C2  3.88%
82. Cc1nc[nH]c1C(=O)N1CCCC2(CN(C)C(=O)O2)C1 (centres undefined)  3.69%
83. CC(C)[C@H]1CN(C(=O)CC2CCC2)C[C@@H]1N(C)C  3.06%
84. COC(=O)CNC(=O)c1scnc1C  2.93%
85. CNc1nc(CNC(=O)Nc2cccc(CN(C)C)c2)cs1  -0.74%
86. CCc1cnc(N)nc1N1CCCC2(CCOCC2)C1  -3.77%
87. COCCN1CCc2c(c(COc3cccnc3)nn2C)C1  -4.08%
88. Cc1ccccc1CN1CCN(c2ncnc3c2NC(=O)CN3)CC1  -4.76%
89. COCCN1CCC2(COCc3cnc(N(C)C)nc32)C1 (centres undefined)  -6.23%
90. O=C(Nc1ccccc1-c1ccccc1)NC1CCC2(C1)OCCO2 (centres undefined)  -6.67%
91. Cc1n[nH]c(C2CN(CC(=O)NCc3sccc3C)CCO2)n1 (centres undefined)  -7.36%
92. c1nc(N2CCOCC2)nc2c1COCC21CCN(CC2CC2)C1 (centres undefined)  -7.59%
93. O=S(=O)(C1CC1)N1CCC2(COCc3cnc(N4CCOCC4)nc32)C1 (centres undefined)  -8.69%
94. O=C(NCc1ccco1)c1cc[n+]([O-])cc1  -10.0965%
95. Cn1cccc1C(=O)N1CCCCC1c1ccn2ccnc2n1 (centres undefined)  -11.7%
96. Cc1nc(C(Cc2ccsc2)NC(=O)CCN2CCOCC2)sc1C (centres undefined)  -11.95%
97. Cn1nc(COCC2CC2)c2c1CCN(Cc1ccco1)C2  -12.2%
98. COC(=O)Cn1c(=O)cc(C(F)F)c2c(C)nn(CC(F)F)c21  -12.975%
99. c1cncc(C2COC3(CCN(CC4CC4)CC3)C2)c1 (centres undefined)  -18.2%
100. CCOC(=O)CNC(=O)NCc1cccn1Cc1ccccc1C  -21.3%
101. CN(Cc1cnn(C)c1)C(=O)Nc1cccnc1-n1cccn1  -24.9%
102. c1cnc(N2CCCC(c3n[nH]c4ncccc34)C2)nc1 (centres undefined)  -27.1%
103. Cc1nc(C2CCCN(C(=O)c3ccc(S(C)(=O)=O)cc3)C2)no1 (centres undefined)  -29.8%
104. Cc1nc(C2CCCN(C(=O)c3cnc(C)s3)C2)no1 (centres undefined)  -38%
105. Cc1ccc(CNc2cc3[nH]c(O)nc3cc2C)cc1  -46.3%
106. CCS(=O)(=O)N1CCC2(COCc3cnc(N4CCOCC4)nc32)C1 (centres undefined)  -50.9%
107. c1ccc(Cc2nc(C3CC3)nn2-c2ccc3c(c2)OCCO3)nc1  -52.4%
108. CCc1nc(N)nc(N2CCCC3(CCN(C)CC3)CC2)c1C  -56.2%
109. O=C(c1ccc(NCc2cccc(F)c2)cc1)N1CCC(CO)CC1  -92.5%
